In the library only some 1.6% were active in any assay of this set; here they are far more common.
KCNQ2 block = inhibitors of rat KCNQ2 potassium channel | 310,000 compounds, 1.1% hits | B-score at 10 µM | AID 2156 | O88943 | CHO-K1 KCNQ2, FluxOR thallium flux, 20 min; stronger effect = lower value;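 active = fluorescence ratio B-score at most minus 3 library SDs, with starting brightness B-score within 2 library SDs, cut at about -5.5 in these data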
Target sequence (O88943 whole entry, looked up): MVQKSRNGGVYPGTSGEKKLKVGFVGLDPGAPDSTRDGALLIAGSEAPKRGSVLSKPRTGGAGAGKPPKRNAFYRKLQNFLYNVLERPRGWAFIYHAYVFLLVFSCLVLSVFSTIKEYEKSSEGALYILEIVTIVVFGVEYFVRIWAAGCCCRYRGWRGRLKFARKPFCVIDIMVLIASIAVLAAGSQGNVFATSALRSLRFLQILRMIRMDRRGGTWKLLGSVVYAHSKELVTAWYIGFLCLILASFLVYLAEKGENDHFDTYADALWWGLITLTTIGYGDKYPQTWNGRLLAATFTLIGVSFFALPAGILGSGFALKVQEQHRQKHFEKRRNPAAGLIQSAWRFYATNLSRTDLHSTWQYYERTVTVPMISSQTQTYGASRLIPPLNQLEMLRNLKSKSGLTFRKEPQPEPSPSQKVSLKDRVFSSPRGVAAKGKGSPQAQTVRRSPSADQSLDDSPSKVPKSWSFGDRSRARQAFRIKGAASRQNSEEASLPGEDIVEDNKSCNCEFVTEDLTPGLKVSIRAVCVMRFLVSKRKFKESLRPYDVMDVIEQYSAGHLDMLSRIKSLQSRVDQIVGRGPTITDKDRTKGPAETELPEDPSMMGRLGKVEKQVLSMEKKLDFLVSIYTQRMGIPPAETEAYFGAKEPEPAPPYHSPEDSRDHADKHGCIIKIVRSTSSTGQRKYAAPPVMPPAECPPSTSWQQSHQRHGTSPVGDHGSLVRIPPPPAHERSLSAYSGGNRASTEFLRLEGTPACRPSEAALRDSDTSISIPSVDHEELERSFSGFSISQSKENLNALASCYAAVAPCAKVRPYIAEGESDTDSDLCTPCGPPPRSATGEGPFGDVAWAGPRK
KCNQ2 enhance = KCNQ2 (rat) channel potentiation; O88943; CHO-K1 KCNQ2, FluxOR thallium flux fluorescence; stronger effect = higher value; B-score at 10 µM; 310,000 compounds, 0.54% hits; AID 2239;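 active = fluorescence ratio B-score at least 3 SD of library B-scores, with initial fluorescence B-score within 3 of them, cut at about 5.3 in these data; same plate scores as AID 2156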;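 note: B-score of peak minus minimum over baseline fluorescence ratio after K+ and Tl+ stimulus; positive B-score means potentiation of KCNQ2 with more thallium influx and brighter signal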
Starred values were filed as active, the others as inactive; i = inactive; · = not tested or not shown.

SMILES	KCNQ2 block	KCNQ2 enhance
CCc1ccc2c(c1)C1(C(=O)N2)N2CCCC2C(C(=O)c2ccc3ccccc3c2)C12C(=O)Nc1ccccc12 (stereo not drawn)	i	0.8
CC(C)(C)c1cc(NS(=O)(=O)c2ccc(Br)s2)no1	i	0.13
COc1cccc2[nH]c3c(N4CCN(Cc5ccc6c(c5)OCO6)CC4)ncnc3c12	i	1.12
CC(C)CC(C(=O)N1CCc2ccccc2C1)N1C(=O)c2ccccc2C1=O (stereo not drawn)	-6.53*	-6.53
Cn1nc(-c2ccc(N3CCN(CCO)CC3)c([N+](=O)[O-])c2)c2ccccc2c1=O	i	·
CC(C)CN(CC(C)C)S(=O)(=O)c1cc([N+](=O)[O-])ccc1N1CCCCCC1	-6.08*	-6.08
COc1ccc(Cn2nnnc2C(c2cc3cc(C)cc(C)c3[nH]c2=O)N2CCOCC2)cc1 (stereo not drawn)	-6.66*	-6.66
CC(=O)N1c2ccc(S(=O)(=O)N3CCCCC3)cc2CC1C(=O)Nc1ccc(C)cc1 (stereo not drawn)	i	0.04
Cc1cccc(N(CC(=O)NC(C)(C)C)C(=O)CCC(=O)Nc2ccccn2)c1	i	0.57
c1ccc(Nc2c3c(nc4ccccc24)CCC3)cc1	i	1.14
Cc1cccc(C(=O)O)c1NC(=O)Cc1cccc2ccccc12	i	·
COc1cccc(OC)c1C(=O)NC(=S)NCc1cccnc1	i	0.05
Cc1oc(-c2ccccc2)nc1Cn1cccc1C1=NC(c2ccccc2)CO1 (stereo not drawn)	-5.96*	-5.96
COC(=O)c1ccc(N2CCOCC2)c(NC(=O)c2cccnc2)c1	i	0.26
C=CCn1c(C)cc(C(=O)COC(=O)[C@@H](NC(=O)c2ccccc2Cl)C(C)C)c1C	-7.49*	-7.49
CCCN(CCC)C(C(=O)Nc1cccc(OC)c1)c1ccccc1 (stereo not drawn)	-5.93*	-5.93
NC(=O)c1ccccc1NC(=S)NC(=O)c1ccc(Br)o1	i	·
O=C(Nc1ccccn1)c1cc(-c2cccc(Cl)c2)nc2ccccc12	-5.64*	-5.64
Cc1nonc1C1CCCN1Cc1cn[nH]c1-c1ccc(-c2ccccc2)cc1 (stereo not drawn)	i	0.13
COc1ccc(S(=O)(=O)Nc2cc3c4c(c2)CCN4C(=O)CC3)cc1C	i	1.2
CN(C)S(=O)(=O)c1cc([N+](=O)[O-])ccc1N1CCCCCC1	i	·
COc1ccc(N(C)S(=O)(=O)c2cccc(C(=O)NC3CCCC(C)C3C)c2)cc1 (stereo not drawn)	-7.29*	-7.29
O=C(C1=C[C@@H](c2coc3ccccc3c2=O)C[C@@H](OCCCCO)O1)N1CCN(Cc2ccc3c(c2)OCO3)CC1	i	·
CCCc1nc(SCC(=O)NCc2ccco2)c2c(=O)n(C)c(=O)n(C)c2n1	i	2.5
CC(C)CC(NS(=O)(=O)OCC(Cl)(Cl)Cl)c1ccccc1 (stereo not drawn)	i	·
SMILES	KCNQ2 block	KCNQ2 enhance
CC(=O)c1cccc(NC(=S)N2CCN(c3ccccn3)CC2)c1	i	·
COc1cc(OC)cc(C(=O)Nc2nc(CC(=O)NC(C)c3ccccc3)cs2)c1 (stereo not drawn)	-6.28*	-6.28
CCCNC(=O)c1ccc2c(c1)nc(C)n2-c1cccc(Cl)c1	i	·
OCC[C@H]1C[C@H](O)[C@@H](O)[C@@]2(CCCO2)O1	i	·
COc1cccc(C(=O)Nc2ccc(NC(=O)C3CC=CCC3C(=O)O)cc2)c1 (stereo not drawn)	i	0.05
CCOC(=O)c1ccccc1NC(=O)COC(=O)C(CCSC)NC(=O)COc1ccccc1 (stereo not drawn)	i	·
Cc1ccc([N+](=O)[O-])cc1NC(=O)CN(C(=O)c1ccccc1Cl)C1CCCCC1	i	·
N#C/C(=C\c1ccc(OCc2cccc(C(=O)O)c2)cc1)C(=O)NCc1ccco1	i	·
CCOP(=O)(OCC)c1nc(-c2cccc([N+](=O)[O-])c2)oc1N1CCCCC1	i	·
Cc1onc(-c2ccccc2)c1C(=O)Nc1ccncc1	i	1.87
CCCCn1c(N)c(N(CC(C)C)C(=O)COC(=O)Cc2cccc(OC)c2)c(=O)[nH]c1=O	i	·
O=C(O)c1cc(N/N=C/C(Cl)=C/c2ccccc2)ccc1Cl	i	5.32*
C#CCNC(=O)C1=C[C@@H](c2ccc(Br)cc2)C[C@@H](OCc2ccc(CO)cc2)O1	i	·
COc1cccc(OC)c1C(=O)Nc1cccc(-n2cnnn2)c1	i	·
O=c1c2c(nc(NCCO)n1CC1CCCCC1)-c1ccccc1CC21CCCC1	-8.78*	-8.78
CN(C)CCNC(=O)C(=O)NCC1CCCN1S(=O)(=O)c1cccs1 (stereo not drawn)	i	0.67
CC(=O)N1CCN(S(=O)(=O)c2cccc(C(=O)NCCc3ccc(Cl)cc3)c2)CC1	i	0.56
C=C(C)c1cccc(C(C)(C)NC(=O)Nc2nncs2)c1	i	·
COc1ccccc1N1N=C(c2ccc([N+](=O)[O-])cc2)CC1c1ccccc1 (stereo not drawn)	-6.92*	-6.92
COCCN(C(=O)COC(=O)c1ccc(Cl)nc1)c1c(N)n(Cc2ccccc2)c(=O)[nH]c1=O	i	·

From PubChem
